A selection: hits, their analogues and other compounds. The true share with any hit is near 5.7%.
hgDAF-12 ag = hgDAF-12 agonism, primary luciferase screen | HEK293 GAL4-hgDAF12 UAS-luciferase reporter, agonist luminescence; normalized to butyrate control | activation, % at 6.8 µM | hit rate 1.8% among 370,000 | AID 687014;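 active = activation above a cutoff set at the mean of all screened compounds plus 3 SD, cut at about 10% in these data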;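 also: 0% = DMSO wells and 100% = sodium butyrate wells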
DAX1 inh-1 = blocks DAX1 repression of SF-1 activated StAR promoter; HEK293T StAR-luciferase reporter, SF-1/DAX-1 repression relief; hit rate 1.1% among 370,000; inhibition, % at 6.8 µM;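 active = inhibition above the mean over all tested compounds plus 3 SD, cut at about 3.6% in these data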;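 also: 0% = DAX-1 cells with DMSO and 100% = cells lacking DAX-1 with DMSO; higher inhibition means more luminescence from relief of DAX-1 repression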
AHR act = activates the human aryl hydrocarbon receptor | AID 2796 | activation, % at 5 µM | hit rate 2.5% among 320,000 | AHR-responsive luciferase reporter cells, luminescence; in the data active = activation above about 47%;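 also: 0% = vehicle wells and 100% = reference agonist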
Target sequence (P35869 whole entry, looked up): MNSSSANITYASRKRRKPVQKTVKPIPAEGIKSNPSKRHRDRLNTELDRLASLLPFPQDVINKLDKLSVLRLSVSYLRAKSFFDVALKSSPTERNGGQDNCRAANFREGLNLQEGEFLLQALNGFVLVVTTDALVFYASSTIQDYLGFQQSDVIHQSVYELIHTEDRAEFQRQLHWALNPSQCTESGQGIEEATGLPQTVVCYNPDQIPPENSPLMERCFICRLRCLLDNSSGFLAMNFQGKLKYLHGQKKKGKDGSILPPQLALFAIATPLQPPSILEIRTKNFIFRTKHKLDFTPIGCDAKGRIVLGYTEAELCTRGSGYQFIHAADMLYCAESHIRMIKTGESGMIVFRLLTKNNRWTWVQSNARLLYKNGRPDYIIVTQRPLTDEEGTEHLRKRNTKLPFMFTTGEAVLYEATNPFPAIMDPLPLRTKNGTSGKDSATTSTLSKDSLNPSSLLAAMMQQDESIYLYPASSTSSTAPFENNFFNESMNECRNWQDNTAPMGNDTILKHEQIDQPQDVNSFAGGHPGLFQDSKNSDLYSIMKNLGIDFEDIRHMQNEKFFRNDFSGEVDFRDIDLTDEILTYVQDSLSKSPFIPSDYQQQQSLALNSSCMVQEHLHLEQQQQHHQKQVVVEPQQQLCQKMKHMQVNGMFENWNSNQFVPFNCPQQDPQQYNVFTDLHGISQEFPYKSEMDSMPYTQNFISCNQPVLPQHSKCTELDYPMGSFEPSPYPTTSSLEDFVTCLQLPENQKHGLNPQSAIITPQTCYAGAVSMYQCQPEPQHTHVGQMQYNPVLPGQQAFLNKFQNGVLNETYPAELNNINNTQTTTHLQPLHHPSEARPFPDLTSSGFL
DAX1 inh-2 = inhibitors of human orphan nuclear receptor DAX1 (NR0B1); P51843; HEK293 Gal4-DAX1 luciferase reporter, luminescence; inhibition, % at 6.75 µM; hit rate 0.99% among 340,000; AID 504766;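 active = inhibition above the mean over all tested compounds plus 3 SD, cut at about 4.2% in these data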;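 also: 0% = DAX1-transfected cells with DMSO and 100% = empty-vector control cells with DMSO; inhibition shows as a rise in luminescence from relieved DAX1 repression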
hcDAF12 agonist = H. contortus DAF-12 activation, primary screen; HEK293 hcDAF-12 lit1-tk-luc reporter, luminescence; 0% DMSO, 100% Δ7-dafachronic acid; activation, % at 6.8 µM; hit rate 1.4% among 370,000; AID 652067;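 active = activation above the mean of all tested compounds plus 3 SD, cut at about 5.5% in these data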;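 also: 100% = response to 3 µM Δ7-dafachronic acid high control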
ssDAF12 agonist = activators of S. stercoralis DAF-12 nuclear receptor. HEK293 ssDAF-12/GRIP1 lit1-tk-luc reporter, luminescence; % of 3 µM dafachronic acid response. activation, % at 6.8 µM. hit rate 1% among 370,000;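 active = activation above the mean over all tested compounds plus 3 SD, cut at about 0.9% in these data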;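 also: 0% = DMSO-only wells and 100% = 3 µM delta7-dafachronic acid wells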
Starred values were filed as active, the others as inactive; . = not tested or not shown.

SMILES	hgDAF-12 ag	DAX1 inh-1	AHR act	DAX1 inh-2	hcDAF12 agonist	ssDAF12 agonist
CCOc1ccc(NC(=O)CNC(=O)c2ccco2)cc1	3	1	2	2	1	-1
COc1ccccc1C1C2=C(CCCC2=O)N(CC(=O)O)C2=C1C(=O)CCC2	0	0	6	2	-2	-1
CC(C)(C)c1ccc(-c2n[nH]c(=S)n2/N=C/c2ccncc2)cc1	4	0	75*	0	-1	-1
COc1ccc(OC)c(/C=N/Nc2cc(C)nc(N3CCOCC3)n2)c1	0	0	68*	.	-3	-1
O=C(C1CC(c2cccc(Br)c2)=NO1)N1CCc2ccccc2C1 (centres undefined)	3	0	-5	0	-2	-2
Cc1ccc(S(=O)(=O)N2CCN(C(=O)c3cc4c(s3)CCC(C)C4)CC2)cc1 (centres undefined)	0	1	.	-1	0	0
O=C(N/N=C/c1ccc(Cl)cc1)Nc1ccccc1	9	1	67*	2	1	-1
COc1cc(NC(=S)N2c3ccccc3CC2C)cc(OC)c1 (centres undefined)	0	-1	.	0	3	0
O=C(CSc1ncccn1)NCc1ccc(Cl)cc1	6	1	45	1	1	-1
COc1ccc(C(=O)O)cc1S(=O)(=O)Nc1ccc(Oc2ccccc2)cc1	2	0	1	0	-1	-1
CCCS(=O)(=O)c1ccc(COC(=O)Cc2ccc([N+](=O)[O-])cc2)cc1	0	0	0	1	0	-1
O=C(Cc1ccccc1)c1ccccc1C(=O)N1CCCCC1	0	0	0	-2	-1	-1
O=C(CSc1nc2ccccc2s1)Nc1ccc2c(c1)OCO2	0	0	33	-1	1	-1
Clc1ccc(CN2CCN(N=Cc3c4ccccc4cc4ccccc34)CC2)cc1	-1	0	.	.	-1	0
Oc1cccc(Nc2nc(NCC3CCCO3)c3ccccc3n2)c1 (centres undefined)	.	.	79*	-1	.	.
CC(C)(C)c1ccccc1NC(=O)c1cc(-c2ccncc2)nc2ccccc12	5	-1	52*	1	1	0
CCOC(=O)c1c(NC(N)=O)nc2n1CCC2	0	0	-1	1	-2	-1
Cc1ccc2cccc(NC(=S)NC(=O)c3ccccc3)c2n1	2	0	56*	-1	5.7*	1.0*
C/C(=N\NC(=O)COc1ccccc1-c1ccccc1)c1ccccn1	-10	4.0*	26	-2	0	-2
COc1ccc(/C=N/NC(=O)CSCC(=O)Nc2ccccc2)cc1OC	0	1	2	1	-2	-1
COC(=O)c1ccc(C(=O)Nc2ccc(C(C)C)cc2N)cc1	3	0	4	1	2	-2
Cc1cc(C)nc(NC(=O)/C=C/c2ccc3c(c2)OCO3)c1	10	4.2*	5	1	3	0
Cc1ccc2nc(-c3ccc(NC(=S)NC(=O)CC(C)C)cc3)sc2c1	6	1	8	3	1	0
Cc1onc(-c2ccc3c(c2)OCO3)c1-c1ccc2[nH]ccc2c1	4	-1	26	0	0	-1
CC(=O)c1c(C)[nH]c(C(=O)N2CCN(S(=O)(=O)c3ccc(C)cc3C)CC2)c1C	-2	-1	-1	1	0	-1
SMILES	hgDAF-12 ag	DAX1 inh-1	AHR act	DAX1 inh-2	hcDAF12 agonist	ssDAF12 agonist
Cc1ccccc1OC(=O)C1C(c2ccccc2)C(C(=O)O)C1c1ccccc1 (centres undefined)	3	0	-1	5.0*	5	0
Cc1sc2nc(CSC(C)C(=O)Nc3ccccn3)[nH]c(=O)c2c1C (centres undefined)	4	4.0*	6	0	2	-1
C=CCn1c(SCCOC)nc2c1c(=O)[nH]c(=O)n2C	-3	2	-1	1	6.5*	-1
CCN(CC)c1ccc(NC(=O)C2CCCC2)cc1	2	0	1	4.6*	0	-1
COc1cc(OC)c2c(=O)c(OC)c(-c3ccc(OC)c(OC)c3)oc2c1	.	.	14	-1	.	.
COc1ccc(-c2csc(Nc3ccccn3)n2)cc1OC	10	2	-10	4.8*	3	0.9*
COc1ccc(N2CCN(CCCNC(=S)Nc3c(C)cccc3C)CC2)cc1	0	1	2	5.6*	-1	-1
COc1cc(C)c(S(=O)(=O)Nc2ccccc2F)cc1C	-2	0	4	2	-1	-1
COc1cc2c(cc1OC)[C@@H]1Cc3cc4c(cc3[C@H](C2)N1C)OCO4	-1	0	0	1	0	-1
S=c1[nH]ccn1-c1c(Cl)cccc1Cl	10	0	21	0	6.5*	0
O=C(c1ccc(Cn2c(=O)[nH]c3ccccc3c2=O)cc1)N1CCN(c2ccc(F)cc2)CC1	-2	0	-3	-1	-3	-1
Cc1nn2c(NCCCn3ccnc3)cc(C(C)C)nc2c1-c1ccccc1	1	0	48*	0	0	-1
O=[N+]([O-])c1cccc(C(=Nc2ccc(Cl)cc2)NO)c1	-1	0	67*	-2	2	0
Cc1nc2c(OCc3ccc(Cl)cc3)cccn2c1N(C)C(=O)CCC1CCCC1	10*	-1	.	.	-1	-1
COc1cccc(CN2CCC(Oc3ccc(C(=O)N4CCCCC4)cc3)CC2)c1	-4	0	9	0	-1	-2
Cc1ccc(/C=N/NC(=O)c2ccncc2)cc1	2	0	7	1	-1	0
COc1ccccc1N1CCN(S(=O)(=O)c2cn(C)cn2)CC1	0	0	1	0	1	-1
COc1ccccc1C(=O)N/N=C/c1ccc2c(c1)OCO2	8	1	50*	1	0	-1
CC(C)c1nnc(NC(=O)c2cccs2)s1	12*	2	53*	0	5	0
C/C(=N\N1C(=O)c2ccccc2NC1c1ccccc1)c1ccccc1O (centres undefined)	9	3.8*	11	2	3	-1
O=C(Nc1ccc(Cl)cc1)N1CCc2ccccc2C1	9	2	63*	1	4	0
COc1ccc(Cl)c(-c2cc(C(=O)Nc3ccc(F)cc3)[nH]n2)c1	12*	3	.	.	1	-1
Cn1c(-c2ccccc2)cc2onc(-c3ccccc3)c2c1=O	4	3	-10	2	5.6*	0
O=C1NCC(CN(c2ccccc2)c2ccccc2)O1 (centres undefined)	-1	-1	0	6.7*	-2	-1
Cc1ccc(S(=O)(=O)C2(C(=O)Nc3ccc(C(C)C)cc3)CC2)cc1	8	0	5	-2	-1	1.0*
COc1ccc(C)cc1NS(=O)(=O)c1ccc2c(c1)N(C(C)=O)CCO2	0	0	7	1	0	0

Screening results: PubChem, The Scripps Research Institute Molecular Screening Center
